Results taken from PubChem BioAssay AID504834 (National Center for Advancing Translational Sciences (NCATS), 2011).
Among all 320,000 compounds or so, about 22,000 (6.9%) were called active. Not shown: some 27% with an inconclusive outcome. The call rests on the fitted dose curve; in most records, active means well fitted inhibition curve with a large enough effect; inconclusive means small, poorly fitted or top-dose-only effect, or another doubt; inactive means no such curve, though single readings can be large or run the other way. This excerpt belongs to a sample that is enriched for actives.

test: Primary qHTS for delayed death inhibitors of the malarial parasite plastid, 96 hour incubation; details: P. falciparum luciferase reporter growth; series mostly up to 28.7 µM; activity change, negative = inhibition: at the top concentration
Description: The goal of this screen is to discover new antimalarial compounds that act by inhibiting the development of the apicoplast in the malarial parasite Plasmodium falciparum. The biochemical processes that make this organelle essential for erythrocytic stage parasites are not well understood. However, antibiotics such as azithromycin and tetracycline, which target the apicoplast translational machinery, have a potent antimalarial effect.
We have developed a cell-based assay that measures parasite growth based on the expression of an integrated copy of a firefly luciferase reporter. To detect small molecules that cause this "delayed death" phenotype, erythrocytes infected with the luciferase-expressing parasites were incubated with compounds for either one or two generations, corresponding to 48 and 96 hours, respectively. Compounds that inhibit parasite growth in the second generation, but not the first, should be enriched in antimalarials that target the apicoplast. Growth inhibition is detected by a decrease in luciferase activity.
Assay Provider: David Fidock and Eric Ekland, Columbia University
Keywords: NIH Roadmap, MLPCN, MLI, MLSMR, qHTS, NCGC, qHTS, malaria, luciferase, viability
Four microliters of infected erythrocytes (2% hematocrit, 0.05% parasitemia final concentration) in culture medium were dispensed and the plates incubated for 96 hours at 37 C in 5% CO2. Two microliters of luciferase detection reagent was added and luminescence was detected by a ViewLux (PerkinElmer) reader.
On the % scale 0 is the no-effect control and ±100 the full control effect; potency means the concentration at half of the fitted maximal effect.

SMILES | activity change, negative = inhibition | Potency
CCc1ccc(Nc2n[n+](-c3ccccc3)c(-c3cccc(Cl)c3Cl)s2)cc1 |  | 3.7 µM (active)
CCc1cccc(C)c1NC(=O)COC(=O)CC1CCCC1 | 12.5% (inactive) | 
CCc1ccc(NC(=O)Cn2nnc(C(=O)NCc3ccc4c(c3)OCO4)c2N)cc1 | 20.3% (inactive) | 
NC(=O)c1ccsc1NC(=O)COC(=O)Cc1n[nH]c(=O)c2ccccc12 | 56.7% (inactive) | 
COC(=O)c1cccc(N2C(=O)C3C4C=CC(CC4)C3C2=O)c1 (stereo not given) | 16.2% (inactive) | 
CC1CCN(C(=O)c2ccc(S(=O)(=O)Cc3cc(F)ccc3F)c([N+](=O)[O-])c2)CC1 |  | 10.4 µM (active)
CC[C@]1(O)CC2CN(CCc3c([nH]c4ccccc34)[C@@](C(=O)OC)(c3cc4c(cc3OC)N(C=O)[C@H]3[C@@](O)(C(=O)OC)[C@H](OC(C)=O)[C@]5(CC)C=CCN6CC[C@]43[C@@H]65)C2)C1 (stereo not given in full) |  | 0.262 µM (active)
O=C(CSc1nc(=O)n2ccccc2n1)Nc1ccc2c(c1)OCCO2 | 14.3% (inactive) | 
COc1ccc2[nH]c3ccc(OC)cc3c2c1 | 3.15% (inactive) | 
COc1ccc(Nc2ncnc3sc(C)cc23)cc1 | 34.4% (inactive) | 
CCCCn1c(N)c(N(CC(C)C)C(=O)c2ccc(-n3c(C)ccc3C)cc2)c(=O)[nH]c1=O | -32.2% (inactive) | 
CC(C)Oc1ccc(C(=O)NCC(=O)Nc2ccc3c(c2)CCC3)cc1 | 36.9% (inactive) | 
CN(c1ccccc1)S(=O)(=O)c1cccc(NC(=O)Cc2c(F)cccc2Cl)c1 |  | 14.7 µM (active)
Cc1csc2nc(O)c(C(=O)NCCN3CCOCC3)c(=O)n12 | 12% (inactive) | 
Cc1nn(C)c(Cl)c1CN1CCC(n2nccc2NC(=O)C2CCCC2)CC1 | 30.4% (inactive) | 
CN(C(=O)COC(=O)c1cc(-c2ccco2)nc2ccccc12)C1CCS(=O)(=O)C1 (stereo not given) | 3.3% (inactive) | 
Cc1ccc(CCNC(=O)c2ccc3nc4ccccc4c(=O)n3c2)cc1 | 29.7% (inactive) | 
O=C(NCc1ccncc1)C1CCN(C(=O)c2cccc(Cl)c2)CC1 | 45.8% (inactive) | 
O=S(=O)(c1cccc(Cn2nnc(-c3ccc(F)cc3)n2)c1)N1CCOCC1 | -12.7% (inactive) | 
CN(CC(=O)NNC(=O)CNC(=O)c1ccccc1Cl)S(=O)(=O)c1ccc(Cl)cc1 | 16.9% (inactive) | 
O=C(NCC(=O)N1CCN(c2ccccc2O)CC1)c1ccc2ccccc2c1 |  | 6.57 µM (active)
CN1c2ccc([N+](=O)[O-])cc2C(C)(C)C12C=Cc1cc(C(=O)O)ccc1O2 (stereo not given) | -17.2% (inactive) | 
COc1cccc(N(CC(=O)NC2CCCC2)C(=O)CCCC(=O)Nc2ccccn2)c1 | -25.1% (inactive) | 
Cc1ccc(S(=O)(=O)N2CCN(C)CC2)cc1C(=O)NC1CCCCC1 | -14.8% (inactive) | 

SMILES | activity change, negative = inhibition | Potency
Cc1nc(SCC(=O)N2CC(=O)Nc3ccccc32)c2c(C)c(C)sc2n1 | 0% (inactive) | 
Cc1nnc(Nc2ccccc2F)s1 | 3.63% (inactive) | 
Cc1ccc(-c2nc(C#N)c(NCCCn3ccnc3)o2)cc1 | 237% (inactive) | 
COC(=O)CNc1nc(Cl)nc(N2CCC(C)CC2)n1 | 9.44% (inactive) | 
Cc1cccc(NC(=O)c2cc(S(=O)(=O)N3CCC4(CC3)OCCO4)ccc2F)c1 | 23.8% (inactive) | 
COc1ccc(NC(=O)C2CCC(CNc3c(N4CCCCC4)c(=O)c3=O)CC2)c(OC)c1 (stereo not given) | -15.3% (inactive) | 
COc1cc(-c2nnc(NC(=O)C3=COCCO3)o2)cc(OC)c1OC | -2.47% (inactive) | 
CN(C)CC(O)COc1ccc(C(C)(C)c2ccc(OCC(O)CN(C)C)cc2)cc1 (stereo not given) | 53% (inactive) | 
Cc1ccc(CN2CC(C(=O)NNC(=O)Cn3ccc(C(F)(F)F)n3)CC2=O)cc1 (stereo not given) | -27.3% (inactive) | 
C[C@H](NC(=O)c1ccccc1)C(=O)OCC(=O)c1c[nH]c2ccccc12 | 22.5% (inactive) | 
COc1ccc(-c2csc(NC(=O)COC(=O)c3ccc(Br)o3)n2)cc1 | 212% (inactive) | 
Cc1csc(=O)n1CCC(=O)OCC(=O)NNC(=O)c1ccc(Br)cc1 | -26.8% (inactive) | 
O=C(c1n[nH]c2c1CCC2)N1CCCC(Nc2cccc(F)c2)C1 (stereo not given) | 46.1% (inactive) | 
Cc1ccc(NC(=O)CCN2CCc3ccccc3C2)cc1 | -12.6% (inactive) | 
CC1=C(C(=O)OC2CCCCC2)C(c2ccccc2F)NC(=O)N1 (stereo not given) | 17.6% (inactive) | 
CC(=O)Nc1cccc([N+](=O)[O-])c1 | -0.229% (inactive) | 
O=C(CN(C(=O)CCC(=O)Nc1nccs1)c1ccc(F)cc1)NCc1ccc2c(c1)OCO2 | 45.9% (inactive) | 
CCn1cc(C(=O)N[C@@H](C)C(=O)NCCO)c(=O)c2cc3c(cc21)OCO3 | 39.3% (inactive) | 
COc1ccc(-c2[nH]nc3c2C(c2ccncc2)C(C#N)=C(N)O3)cc1 (stereo not given) |  | 4.65 µM (active)
CCn1cc(CN2CCC(n3nccc3NC(=O)CCCc3ccccc3)CC2)c(C)n1 | 83.5% (inactive) | 
O=C(Cc1cccs1)NCc1cccc(C(F)(F)F)c1 | 12.6% (inactive) | 
CCC(C)NC(=O)CSC1=Nc2ccccc2C2=NC(CCC(=O)NCc3ccco3)C(=O)N12 (stereo not given) | 12% (inactive) | 
CN(CC(=O)NCc1ccc(Cl)cc1)S(=O)(=O)c1cccs1 | 22.6% (inactive) | 
Cc1ccc(S(=O)(=O)N2[C@@H](c3ccccc3F)C(C(=O)O)=CC[C@H]2c2ccc(Cl)cc2)cc1 | 59.7% (inactive) | 

SMILES | activity change, negative = inhibition | Potency
COc1ccc(C(=O)C2CCCN(C(=O)c3cnsn3)C2)c(C)c1 (stereo not given) | 12.8% (inactive) | 
NS(=O)(=O)c1ccc(CCNC(=O)c2nc(CS(=O)(=O)c3ccc(Cl)cc3)no2)cc1 | 22.4% (inactive) | 
C/C(=N\N=C(N)N)c1ccc(Cl)cc1 |  | 4.15 µM (active)
C=CCSc1nc2c(c(=O)[nH]c(=O)n2C)n1Cc1ccccc1 | 22.8% (inactive) | 
Cc1c(NC(=O)Nc2cccc([N+](=O)[O-])c2)c(=O)n(-c2ccccc2)n1C |  | 3.7 µM (active)
Cc1ccc(NC(=O)c2cnc(SCC(=O)NCC3CCCO3)n(C)c2=O)cc1 (stereo not given) | 38% (inactive) | 
C=Cn1cc[n+](CC(=O)c2ccc(OC)c(OC)c2)c1 | -6.61% (inactive) | 
Cc1ccc(C)c(S(=O)(=O)N2CCN(CC(=O)Nc3ccc([N+](=O)[O-])cc3)CC2)c1 |  | 10.4 µM (active)
CCc1ccc2c(c1)C(c1ccc([N+](=O)[O-])cc1)=NNC(c1ccccc1)=N2 | 12.3% (inactive) | 
NC(=O)C1CC(=O)N(c2ccc(OCC(=O)NCc3ccccc3)cc2)C1 (stereo not given) | 16.4% (inactive) | 
O=C(/C=C/c1ccc(Cl)c([N+](=O)[O-])c1)c1ccc(O)cc1 |  | 9.28 µM (active)
CN(CCc1ccccn1)C1CCCN(S(=O)(=O)c2ccccc2Cl)C1 (stereo not given) | -0.441% (inactive) | 
COc1ccc(-c2cc(C(=O)NCCCn3ccnc3)no2)cc1 |  | 8.28 µM (active)
Cc1ccc2oc(=O)c3cnn(CC(=O)N4CCCCCC4)c3c2c1 |  | 9.28 µM (active)
O=C(COC(=O)/C=C/c1cccs1)NC1CCCCC1 | 15.1% (inactive) | 
Cc1cccc(NC(=O)CN2CCN(C(=O)C3CCN(C(=O)/C=C/c4ccccc4)CC3)CC2)c1C | 0.105% (inactive) | 
Cc1ccc(CS(=O)(=O)CCC(=O)NCc2ccc(F)cc2)cc1 | -0.448% (inactive) | 
COc1ccccc1C(=O)NNC(=O)c1ccc(NC(=O)c2ccccc2)cc1 | 19.4% (inactive) | 
CN(C)c1ccc(Nc2c3c4c(cccc4n(C)c2=O)C(=O)c2ccccc2-3)cc1 |  | 5.22 µM (active)
O=C(CNC(=O)c1ccccc1F)c1ccc(Br)cc1 | 68.4% (inactive) | 
COCCNc1ccc(-c2n[nH]c(=O)c3ccccc23)cc1[N+](=O)[O-] | 28.5% (inactive) | 
CCOCCCNC(=O)c1c[nH]c2cc(C)ccc2c1=O | -28.2% (inactive) | 
